A selection: hits, their analogues and other compounds. The true share with any hit is near 19%.
HT1080 IDH1KD tx: HT-1080 IDH1 knockdown cell toxicity (counter line) | HT-1080 IDH1 knockdown viability, ATP luminescence, 48 h | Potency, µM (series often up to 46.1 µM), most hits filed as cytotoxic | actives 2% (n = 360,000) | AID 686971
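In this qHTS, HT-1080 cells depleted of IDH1 are exposed for 48 h at 37 °C to compound titrations. Toxicity is scored from CellTiter-Glo luminescence, with DMSO as full viability and medium alone as none.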
HT1080-NT tox: kills 2HG-producing HT-1080-NT fibrosarcoma cells | HT-1080-NT fibrosarcoma viability, CellTiter-Glo ATP luminescence, 48 h | Potency, µM (titrated, usually from 46.1 µM), most hits filed as cytotoxic | actives 1.6% (n = 360,000) | AID 686970;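 also: NT is the 2HG producing partner of a matched IDH1 knockdown line; nearly all actives have a fitted effect of over 55% in size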
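HT-1080-NT; 750 cells/well; 5% FBS RPMI; 48 h compound, 37 degrees C; CellTiter-Glo luminescence; curve fitting and curve-class assignment.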
TDP1 cell CPT: DT40-hTDP1 cell growth loss with CPT; actives 12% (n = 420,000); Potency, µM (highest dose often 46.2 µM), usual class: inhibitors; AID 686979; chicken DT40 Tdp1-/-;hTDP1 cells + 20 nM CPT, ATP luminescence, 48 h; also: nearly all actives have a fitted effect of over 55% in size
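Chicken DT40 Tdp1-/- cells stably complemented with human TDP1 were seeded at 400 cells/well in medium containing 20 nM camptothecin, exposed to pin-transferred compounds, and grown at 37 °C for at least 48 hr. Viability was read as ATP luminescence.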
TDP1 cell noCPT: qHTS for Inhibitors of human tyrosyl-DNA phosphodiesterase 1 (TDP1): qHTS in cells in absence of CPT | actives 15% (n = 420,000) | DT40 Tdp1-/- hTDP1 cells, no CPT, ATP luminescence, 48 h | Potency, µM (doses to about 46.2 µM), most hits filed as inhibitors | AID 686978, 2013; also: nearly all actives have a fitted effect of over 55% in size
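Luminescent ATP content (CellTiter-Glo) served as the growth readout. Knockout chicken DT40 cells expressing human TDP1 were exposed to compounds without camptothecin for a minimum 48 hr at 37 °C.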
IL-1B inflam inh: blocks inflammasome-driven IL-1 beta release | AID 743279 | activity change, % at 57.5 µM | THP-1 LPS/ATP IL-1B secretion, AlphaLISA, 16 h; stronger effect = lower value | actives 4.7% (n = 360,000); in the data active = activity change below about -50%; inconclusive = mostly about -30% to -49%
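Secreted IL-1B measured by AlphaLISA bead assay after 16 h compound exposure of THP-1 cells; compounds (final up to 57.5 uM) added 1 h before LPS (250 ng/mL) and ATP (1.25 mM) stimulation; lower signal means less secretion.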
Large screens that a line does not name were inactive. Unless noted, calls follow the shape of the dose curve; as a rule, active = well fitted curve in the direction sought with a large enough effect; inconclusive = small, poorly fitted or top-dose-only effect, or another doubt; inactive = no such curve, though single readings can be large; an effect the other way counts as inactive or inconclusive.

CCOc1ccc(-c2cc(C(=O)NCc3cc(C(F)(F)F)cc(C(F)(F)F)c3)[nH]n2)c(C)c1	HT1080-NT tox inconclusive, TDP1 cell CPT inconclusive, TDP1 cell noCPT inconclusive
O=C(CC(c1ccccc1)c1ccco1)Nc1nccs1 (configuration not stated)	TDP1 cell CPT 25.9µM, TDP1 cell noCPT 14.6µM
Cc1csc2ncnc(NNC(=O)c3ccc(Cl)cc3)c12	HT1080 IDH1KD tx inconclusive, TDP1 cell CPT inconclusive, TDP1 cell noCPT 10µM
COc1ccccc1Oc1nc(-c2ccccc2)cc(C)c1S(C)(=O)=O	HT1080 IDH1KD tx inconclusive, HT1080-NT tox inconclusive, TDP1 cell CPT inconclusive, TDP1 cell noCPT 18µM
CSCCC(=O)N1CCCC(CNC(=O)c2ccc(-c3ccccc3)cc2)C1 (configuration not stated)	TDP1 cell CPT inconclusive, TDP1 cell noCPT inconclusive
O=C(Nc1nnc(-c2ccco2)o1)c1ccc(Br)s1	TDP1 cell CPT inconclusive, TDP1 cell noCPT inconclusive
CN(C)c1nc(Oc2ccc(OCCOc3ccccc3)nn2)nc(N(C)C)n1	TDP1 cell CPT inconclusive, TDP1 cell noCPT inconclusive
CCC(C)[C@H](NC(=O)C1CCN(C(=O)[C@H](Cc2ccccc2)NS(=O)(=O)c2ccc(C)cc2)CC1)C(=O)O (some centres not stated)	HT1080 IDH1KD tx inconclusive
CN(CCC(=O)c1ccccc1)CCC(=O)c1ccccc1	TDP1 cell CPT 4.6µM, TDP1 cell noCPT 2.9µM
CC(NC(=O)C12CC3CC(CC(O)(C3)C1)C2)c1ccccc1 (configuration not stated)	none
C=CCn1c(SCC(C)=O)nc2scc(-c3ccc(C)o3)c2c1=O	HT1080 IDH1KD tx inconclusive, TDP1 cell CPT inconclusive, TDP1 cell noCPT inconclusive
COc1cc(Cl)c(NS(=O)(=O)c2ccc3c(c2)CC(C)N3C(=O)C2CCC2)c(OC)c1 (configuration not stated)	TDP1 cell CPT 6.51µM, TDP1 cell noCPT 5.8µM (no result: HT1080 IDH1KD tx, HT1080-NT tox, IL-1B inflam inh)
Nc1ccc2c(c1)C(=O)N(c1ccc3ccccc3c1)C2=O	none (no result: HT1080 IDH1KD tx, HT1080-NT tox, IL-1B inflam inh)
CCOc1ccc(CNC(=O)Cn2nc(C)c3nn(-c4ccc(Cl)cc4)c(C)c3c2=O)cc1	none (no result: HT1080 IDH1KD tx, HT1080-NT tox, IL-1B inflam inh)
O=[N+]([O-])c1ccccc1S(=O)(=O)Nc1ccc(S(=O)(=O)Nc2nccs2)cc1	TDP1 cell CPT inconclusive, TDP1 cell noCPT 16.4µM
COc1ccc(Br)cc1CN(C)CC(=O)NCc1ccc(F)cc1	TDP1 cell CPT inconclusive, TDP1 cell noCPT 18.4µM, IL-1B inflam inh inconclusive
CCCCc1n[nH]c2c1/C(=N/O)CC(c1ccccc1)C2 (configuration not stated)	HT1080 IDH1KD tx inconclusive, HT1080-NT tox inconclusive, TDP1 cell CPT inconclusive, TDP1 cell noCPT inconclusive, IL-1B inflam inh -58
CC(C)OCC1CC(CC(=O)Nc2ccc([N+](=O)[O-])cc2)C(=O)O1 (configuration not stated)	none
N#C/C(=C/c1ccc(Sc2nc3ccccc3[nH]2)o1)c1ccccc1F	HT1080 IDH1KD tx inconclusive, HT1080-NT tox inconclusive, TDP1 cell CPT 21µM, TDP1 cell noCPT 16µM, IL-1B inflam inh -96
O=C(NCCc1ccccc1)C(=O)NCC(c1cccnc1)N1CCN(c2ccccc2)CC1 (configuration not stated)	TDP1 cell CPT 20.6µM, TDP1 cell noCPT 16.4µM (no result: HT1080 IDH1KD tx, HT1080-NT tox, IL-1B inflam inh)
Cc1ccc(NC(=O)Cn2c(C)cc(C)c(C#N)c2=O)c(Cl)c1	none
CC(C)CNC(=O)NC(=O)COC(=O)c1ccccc1Sc1ccc(C(F)(F)F)cc1[N+](=O)[O-]	TDP1 cell CPT 29µM, TDP1 cell noCPT inconclusive
Cc1c(C(=O)c2ccc(F)cc2)c2ccccn2c1CCc1ccccn1	TDP1 cell CPT inconclusive, TDP1 cell noCPT inconclusive, IL-1B inflam inh -85.7
Clc1cccc(Nc2nc(-c3ccncc3)nc3ccccc23)c1	TDP1 cell noCPT inconclusive
NCCCCCc1nnc(SCc2ccc(Cl)c(Cl)c2)o1	none
COc1ccc(N=Cc2c(OC)ccc3ccccc23)cc1	HT1080 IDH1KD tx inconclusive, HT1080-NT tox inconclusive
CC(O)CNC1c2ccccc2CC1O (configuration not stated)	none
Cn1c(=O)n(C)c2cc(NS(=O)(=O)c3ccc(C(C)(C)C)cc3)c(NCc3ccccc3)cc21	TDP1 cell CPT 20.6µM, TDP1 cell noCPT 23.1µM (no result: HT1080 IDH1KD tx, HT1080-NT tox, IL-1B inflam inh)
COC(=O)C(NC(C)=O)(Nc1ccccc1)C(=O)OC	none
CSc1nc(=O)c2c(n1C)NC(=O)CC2c1cc(F)cc(F)c1 (configuration not stated)	none (no result: HT1080 IDH1KD tx, HT1080-NT tox, IL-1B inflam inh)
